# Measurements published in PubChem BioAssay (EPA / NIEHS).
# Active and inactive are the calls of the source. Rule for the calls: active = hit-call score of the fitted dose curve at least 0.9, where 1 is the maximum; inactive = score below 0.9.
# Biological target: Transcription factor E2F1 (Homo sapiens) (UniProt Q01094)
# Assay: ATG_E2F_CIS: Attagene CIS-FACTORIAL HepG2 Assay for human E2F Transcription Factor 1 (AID 2282935)
# Details: HepG2 Attagene cis-reporter, E2F reporter RNA transcripts; actives raise or lower the signal
# Protocol: ATG_CIS is a cell-based, multiplexed-readout assay that uses HepG2, a human liver cell line, with measurements taken at 24 hours after chemical dosing in a 24-well plate.ATG_E2F_CIS is one of 52 assay component(s) measured or calculated from the ATG_CIS assay. It is designed to make measurements of mRNA induction, a form of inducible reporter, as detected with fluorescence intensity signals by Reverse transcription polymerase chain reaction (RT-PCR) and Capillary electrophoresis technology.Data from the assay component ATG_E2F_CIS was analyzed into 1 assay endpoint. This assay endpoint, ATG_E2F_CIS, was analyzed with bidirectional fitting relative to DMSO as the negative control and baseline of activity. Using a type of inducible reporter, measures of mRNA for gain or loss-of-signal activity can be used to understand the reporter gene at the transcription factor-level as they relate to the gene E2F1. Furthermore, this assay endpoint can be referred to as a primary readout, because this assay has produced multiple assay endpoints where this one serves a reporter gene function. To generalize the intended target to other relatable targets, this assay endpoint is annotated to the dna binding intended target family, where the subfamily is E2F transcription factor.
# Human liver HepG2 cells are transiently transfected with multiple reporter transcription units (MRTUs) in 6-well plates using FuGene 6 reagent (Roche; 3 ml FuGene/1 mg DNA). The MRTU constructs are regulated by a cis-regulating element (promoter). […] A major difference between the CIS and TRANS system is that in CIS activities of endogenous TFs are measured, whereas the TRANS assay evaluates changes in activities of exogenous, chimeric NR-Gal4 proteins. […] At the end of 24 hour incubation, total RNA was isolated using TriZol reagent (Invitrogen). The isolated RNA is then reverse-transcribed using oligo(dT) primer and Mo-MLV reverse transcriptase (Invitrogen) with DNAse I (Ambion) treatment for 30 min. The one-tenth of the produced cDNA was amplified by PCR using Taq DNA polymerase (Invitrogen) and two reporter sequence-specific primers. The PCR products were fluorescently labeled by primer extension with 6-arboxyfluorescein (6-FAM) 5'-labeled reporter sequence-specific primer (2 min at 95 C, 20 s at 68 C and 10 min at 72 C) and these products were digested with 5U of HpaI (New England Biolabs) for 2h at 37 C. The fragments were purified using Qiaquick PCR columns (Qiagen), analyzed on an ABI 3130xL genetic analyzer (Applied Biosystems) with peak positions identified by using a set of X-rhodamine (ROX)-labeled MapMarker1000 molecular weight standards (BioVentures). The raw capillary electrophoresis data was processed using Attagraph software (Attagene).
# Chain of Transcription factor E2F1 (Homo sapiens) (Q01094 whole entry, looked up): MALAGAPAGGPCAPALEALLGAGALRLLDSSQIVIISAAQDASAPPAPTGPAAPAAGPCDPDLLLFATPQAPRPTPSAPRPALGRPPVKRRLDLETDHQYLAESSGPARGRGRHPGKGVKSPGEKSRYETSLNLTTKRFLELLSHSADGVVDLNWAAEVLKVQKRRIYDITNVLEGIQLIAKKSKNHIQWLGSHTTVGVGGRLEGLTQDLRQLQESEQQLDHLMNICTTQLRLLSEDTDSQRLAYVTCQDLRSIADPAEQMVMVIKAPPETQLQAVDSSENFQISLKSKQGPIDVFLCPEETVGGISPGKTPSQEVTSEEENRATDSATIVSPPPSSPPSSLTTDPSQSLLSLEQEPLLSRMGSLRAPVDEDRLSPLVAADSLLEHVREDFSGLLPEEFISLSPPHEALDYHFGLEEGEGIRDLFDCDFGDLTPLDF
SMILES,outcome,AC50
C[C@]12CCC(=O)C=C1CC[C@@H]1[C@@H]2C(=O)C[C@@]2(C)[C@H]1CC[C@]2(O)C(=O)CO,inactive,–
CCOC(=O)CC,inactive,–
O=[N+]([O-])c1ccc(CO)cc1,inactive,–
Cc1cccc(OCCOc2cccc(C)c2)c1,inactive,–
CC=CCO,inactive,–
Nc1ccc(Oc2ccc(N)c(N)c2)cc1,inactive,–
CCN(CCC#N)c1ccc(N=Nc2c(Cl)cc([N+](=O)[O-])cc2Cl)cc1,inactive,–
CO[Si](OC)(OC)c1ccccc1,inactive,–
C=C1C2CCC(C2)C1(C)C (stereo not given),inactive,–
C=COCCCC,inactive,–
C=CC(C)(C)C,inactive,–
CC(C)(c1cc(Br)c(OCCO)c(Br)c1)c1cc(Br)c(OCCO)c(Br)c1,–,36 µM (active)
COC(=O)c1ccccc1OC,inactive,–
OCCN(CCO)c1ccccc1,inactive,–
CO[Si](CCC1CCC2OC2C1)(OC)OC (stereo not given),inactive,–
CCC(CC)C(=O)O,inactive,–
Cc1ccc(C(C)(C)C)cc1,inactive,–
CCC(=O)Oc1ccc(/C(CC)=C(\CC)c2ccc(OC(=O)CC)cc2)cc1,inactive,–
CCc1c(C(=O)O)c(=O)cnn1-c1ccc(Cl)cc1,inactive,–
COc1ccc([C@@H]2CC(=O)c3c(O)cc(O[C@@H]4O[C@H](CO[C@@H]5O[C@@H](C)[C@H](O)[C@@H](O)[C@H]5O)[C@@H](O)[C@H](O)[C@H]4O)cc3O2)cc1OC,inactive,–

SMILES,outcome,AC50
CCCCCCCC/C=C\CCCCCCCC(=O)OCCO,inactive,–
Cc1cc(O)c(Cl)c(C)c1Cl,inactive,–
CCOCC(=O)O,inactive,–
Cc1cccc(N)n1,inactive,–
O=c1[nH]c(=O)c2[nH]c(=O)[nH]c2[nH]1,inactive,–
CCCCCCCCCCCCCCCC[N+](C)(C)CC,–,5.48 µM (active)
C=C(C)[C@H]1CC=C(C)CC1,inactive,–
O=S(=O)(O)c1cc(S(=O)(=O)O)c2ccc3c(S(=O)(=O)O)cc(S(=O)(=O)O)c4ccc1c2c43,inactive,–
OCCc1ccncc1,inactive,–
COc1cc(NC(=O)CC(C)=O)c(OC)cc1Cl,inactive,–
COC(=O)c1cc(Cl)ccc1[N+](=O)[O-],inactive,–
C=CC(C)(CCC=C(C)C)OC(=O)CC(C)C (stereo not given),inactive,–
CC(C)c1ccc2cc(C(C)C)ccc2c1,inactive,–
CC(C)COC(=O)C=Cc1ccccc1,inactive,–
CCO[Si](CCCN=C=O)(OCC)OCC,inactive,–
O=Cc1ccc(CO)o1,inactive,–
CCN(CC#N)c1cccc(C)c1,inactive,–
Nc1ncn([C@@H]2O[C@H](CO)[C@@H](O)[C@H]2O)c(=O)n1,inactive,–
CC1=CC[C@H](C(C)C)C=C1,inactive,–
NC(=O)OCC(COC(N)=O)c1ccccc1,inactive,–
